Source: the supplement of paper PMC10849652
Targets with a hit are over-represented here; the source holds about 7,900 in all. About 0.6% of all pairs of compound and target were hits.

Experiments:
Experiment in all cases: log2 fold change, soluble protein after heating vs DMSO (PISA); higher = thermal stabilisation; K562 cells, 10 uM, 30 min; active = over 0.2 and 3.5 SD of the protein, either way, in both replicates (recomputed)
saracatinib = compound: CN1CCN(CCOc2cc(OC3CCOCC3)c3c(Nc4c(Cl)ccc5c4OCO5)ncnc3c2)CC1 [saracatinib]
Summary of the method: (§1)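 K562 cells at 2×10^6 cells/mL were exposed to 10 μM compound for 30 min, then aliquots were heated for 3 min across 48°C-58°C, pooled, and extracted in PBS containing 0.5% NP-40 at 4°C. The supernatant after 21,000xg for 90 min was taken as soluble protein and measured by TMTpro 16plex LC-MS/MS with channel sums equalised. Thermal stability is reported relative to control samples, with values from duplicates. Fold changes are given on a log2 scale.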

sotrastaurin = compound: CN1CCN(c2nc(C3=C(c4c[nH]c5ccccc45)C(=O)NC3=O)c3ccccc3n2)CC1 [sotrastaurin]
Summary of the method: as §1

alvocidib = compound: CN1CC[C@H](c2c(O)cc(O)c3c(=O)cc(-c4ccccc4Cl)oc23)[C@H](O)C1 [alvocidib]
Summary of the method: as §1

Tubastatin A = compound: CN1CCc2c(c3ccccc3n2Cc2ccc(C(=O)NO)cc2)C1 [Tubastatin A]
Summary of the method: as §1

[1] = compound: CNC(=O)C1=CC=CC=C1NC2=NC(=NC=C2Cl)NC3=C(C=C(C=C3)N4CCOCC4)OC
Summary of the method: as §1

defactinib = compound: CNC(=O)c1ccc(Nc2ncc(C(F)(F)F)c(NCc3nccnc3N(C)S(C)(=O)=O)n2)cc1 [defactinib]
Summary of the method: as §1

rucaparib = compound: CNCc1ccc(-c2[nH]c3cc(F)cc4c3c2CCNC4=O)cc1 [rucaparib]
Summary of the method: as §1

[2] = compound: CNc1nc(-c2ccc3c(N)n[nH]c3c2)cc(N2C[C@@H](C(=O)NC3CCCCC3)CC[C@H]2C)n1
Summary of the method: as §1

encorafenib = compound: COC(=O)N[C@@H](C)CNc1nccc(-c2cn(C(C)C)nc2-c2cc(Cl)cc(NS(C)(=O)=O)c2F)n1 [encorafenib]
Summary of the method: as §1

[3] = compound: COC(=O)[C@H](CCSC)NC(=O)C1=C(C=C(C=C1)NC[C@H](CS)N)C2=CC=CC=C2
Summary of the method: as §1

[4] = compound: COC1=CC=C(C=C1)CN2C=CC3=C2C=C(C=C3)C(=O)NO
Summary of the method: as §1

filanesib = compound: CON(C)C(=O)N1N=C(c2cc(F)ccc2F)S[C@@]1(CCCN)c1ccccc1 [filanesib]
Summary of the method: as §1

zotarolimus = compound: CO[C@H]1C[C@@H]2CC[C@@H](C)[C@@](O)(O2)C(=O)C(=O)N2CCCC[C@H]2C(=O)O[C@H]([C@H](C)C[C@@H]2CC[C@H](n3cnnn3)[C@H](OC)C2)CC(=O)[C@H](C)/C=C(\C)[C@@H](O)[C@@H](OC)C(=O)[C@H](C)C[C@H](C)/C=C/C=C/C=C/1C [zotarolimus]
Summary of the method: as §1

idasanutlin = compound: COc1cc(C(=O)O)ccc1NC(=O)[C@@H]1N[C@@H](CC(C)(C)C)[C@](C#N)(c2ccc(Cl)cc2F)[C@H]1c1cccc(Cl)c1F [idasanutlin]
Summary of the method: as §1

alisertib = compound: COc1cc(Nc2ncc3c(n2)-c2ccc(Cl)cc2C(c2c(F)cccc2OC)=NC3)ccc1C(=O)O [alisertib]
Summary of the method: as §1

[5] = compound: COc1cc2nc(-c3cc(F)ccc3O)nc(N[C@@H]3CNC[C@H]3C(C)(C)O)c2cc1OC
Summary of the method: as §1

gefitinib = compound: COc1cc2ncnc(Nc3ccc(F)c(Cl)c3)c2cc1OCCCN1CCOCC1 [gefitinib]
Summary of the method: as §1

[6] = compound: COc1cccc2cc(-c3nc([C@H]4CC[C@H](C(=O)O)CC4)n4ncnc(N)c34)[nH]c12
Summary of the method: as §1

lapatinib = compound: CS(=O)(=O)CCNCc1ccc(-c2ccc3ncnc(Nc4ccc(OCc5cccc(F)c5)c(Cl)c4)c3c2)o1 [lapatinib]
Summary of the method: as §1

pictilisib = compound: CS(=O)(=O)N1CCN(Cc2cc3nc(-c4cccc5[nH]ncc45)nc(N4CCOCC4)c3s2)CC1 [pictilisib]
Summary of the method: as §1

Measured: log2 fold change

MAPK14 isoform 2 (UniProt Q16539)
Chain of UniProt Q16539 (Q16539 whole entry, looked up): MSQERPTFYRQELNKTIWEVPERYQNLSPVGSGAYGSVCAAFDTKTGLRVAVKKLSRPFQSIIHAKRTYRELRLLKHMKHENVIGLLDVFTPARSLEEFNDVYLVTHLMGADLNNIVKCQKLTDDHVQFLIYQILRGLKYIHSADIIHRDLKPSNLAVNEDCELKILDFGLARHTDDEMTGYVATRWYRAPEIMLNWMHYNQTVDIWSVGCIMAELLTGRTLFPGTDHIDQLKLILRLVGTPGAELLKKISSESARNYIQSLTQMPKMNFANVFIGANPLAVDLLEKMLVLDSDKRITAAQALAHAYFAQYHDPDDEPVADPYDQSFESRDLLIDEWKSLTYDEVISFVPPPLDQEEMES
inactive: saracatinib 0.486 | sotrastaurin -0.085 | alvocidib -0.021 | Tubastatin A 0.145 | [1] 0.559 | defactinib -0.25 | rucaparib 0.127 | [2] -0.029 | [3] -0.014 | [4] 0 | filanesib 0.016 | zotarolimus -0.033 | idasanutlin -0.018 | alisertib -0.058 | [5] -0.005 | gefitinib 0.811 | [6] 0.319 | lapatinib -0.034 | pictilisib -0.114
active: encorafenib 0.91

KIAA1324L (UniProt A8MWY0)
inactive: saracatinib 0.018 | sotrastaurin 0.014 | alvocidib -0.056 | Tubastatin A -0.017 | [1] -0.014 | defactinib 0.033 | rucaparib -0.021 | [2] 0.023 | encorafenib 0.015 | [3] 0.006 | [4] -0.03 | filanesib 0.091 | zotarolimus -0.09 | idasanutlin 0.07 | alisertib -0.013 | [5] 0.028 | gefitinib 0.109 | [6] 0.049 | lapatinib -0.026 | pictilisib 0.005

MFN1 (UniProt Q8IWA4)
inactive: saracatinib -0.029 | sotrastaurin 0.016 | alvocidib -0.076 | Tubastatin A 0.025 | [1] -0.019 | defactinib -0.074 | rucaparib -0.015 | [2] 0.023 | encorafenib 0.038 | [3] 0 | [4] 0.042 | filanesib -0.182 | zotarolimus 0.06 | idasanutlin 0.034 | alisertib 0.262 | gefitinib 0.017 | [6] 0.03 | lapatinib 0.002 | pictilisib 0.024
active: [5] -0.523

MICU2 (UniProt Q8IYU8)
inactive: saracatinib 0 | sotrastaurin -0.001 | alvocidib 0.048 | Tubastatin A 0.057 | [1] -0.03 | defactinib -0.014 | rucaparib 0.102 | [2] -0.021 | encorafenib 0.073 | [3] -0.044 | [4] 0.067 | filanesib -0.089 | zotarolimus -0.142 | idasanutlin 0.022 | alisertib -0.067 | [5] -0.21 | gefitinib 0.038 | [6] -0.031 | lapatinib -0.031 | pictilisib 0.005

KIFBP (UniProt Q96EK5)
inactive: saracatinib -0.039 | sotrastaurin 0.029 | alvocidib -0.021 | Tubastatin A -0.01 | [1] 0.02 | defactinib -0.092 | rucaparib 0.045 | [2] -0.019 | encorafenib 0.049 | [3] -0.134 | [4] 0.058 | filanesib -0.095 | zotarolimus 0.074 | idasanutlin -0.09 | alisertib 0.106 | [5] -0.028 | gefitinib 0.01 | [6] 0.01 | lapatinib -0.049 | pictilisib -0.071

MAGOHB (UniProt Q96A72)
Chain of UniProt Q96A72 (Q96A72 whole entry, looked up): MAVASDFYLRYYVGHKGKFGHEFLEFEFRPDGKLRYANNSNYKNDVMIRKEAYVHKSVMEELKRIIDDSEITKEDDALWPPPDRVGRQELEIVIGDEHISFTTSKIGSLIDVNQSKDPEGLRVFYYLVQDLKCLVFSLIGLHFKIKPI
inactive: saracatinib -0.047 | sotrastaurin -0.009 | alvocidib 0.03 | Tubastatin A 0.014 | [1] -0.007 | defactinib -0.003 | rucaparib -0.021 | [2] 0.022 | encorafenib 0.019 | [3] -0.071 | [4] -0.012 | filanesib 0.018 | zotarolimus 0.054 | idasanutlin -0.027 | alisertib 0.011 | [5] 0.144 | gefitinib 0 | [6] 0.024 | lapatinib -0.018 | pictilisib 0.005

LARP4B (UniProt Q92615)
Chain of UniProt Q92615 (Q92615 whole entry, looked up): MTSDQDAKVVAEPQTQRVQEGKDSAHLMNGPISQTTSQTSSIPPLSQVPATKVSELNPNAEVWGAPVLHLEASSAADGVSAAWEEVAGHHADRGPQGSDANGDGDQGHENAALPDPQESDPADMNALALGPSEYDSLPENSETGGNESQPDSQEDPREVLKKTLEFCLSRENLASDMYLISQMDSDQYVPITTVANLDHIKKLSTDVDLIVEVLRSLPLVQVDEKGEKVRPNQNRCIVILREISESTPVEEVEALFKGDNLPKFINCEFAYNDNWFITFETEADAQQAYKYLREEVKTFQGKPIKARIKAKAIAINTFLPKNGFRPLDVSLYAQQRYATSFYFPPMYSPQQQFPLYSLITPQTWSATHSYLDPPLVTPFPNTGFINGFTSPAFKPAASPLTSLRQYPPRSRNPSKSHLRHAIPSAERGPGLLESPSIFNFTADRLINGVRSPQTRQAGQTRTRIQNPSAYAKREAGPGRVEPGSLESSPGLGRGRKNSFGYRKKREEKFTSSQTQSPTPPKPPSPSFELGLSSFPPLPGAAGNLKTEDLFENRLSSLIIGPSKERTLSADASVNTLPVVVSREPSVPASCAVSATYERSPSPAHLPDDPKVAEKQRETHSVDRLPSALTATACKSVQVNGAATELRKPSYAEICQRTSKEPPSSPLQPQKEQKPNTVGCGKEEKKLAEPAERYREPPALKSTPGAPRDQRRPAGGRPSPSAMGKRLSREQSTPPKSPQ
inactive: saracatinib -0.009 | sotrastaurin -0.083 | alvocidib 0.004 | Tubastatin A -0.033 | [1] -0.025 | defactinib -0.037 | rucaparib 0.273 | [2] 0.02 | encorafenib 0.094 | [3] 0.032 | [4] 0.035 | filanesib 0.056 | zotarolimus 0.004 | idasanutlin 0.053 | alisertib -0.054 | [5] -0.108 | gefitinib 0.011 | [6] -0.06 | lapatinib 0.081 | pictilisib -0.009

ILF3 isoform 7 (UniProt Q12906)
inactive: saracatinib 0.001 | sotrastaurin 0.087 | alvocidib 0.362 | Tubastatin A -0.044 | [1] 0.03 | rucaparib 0.202 | [2] -0.003 | encorafenib 0.032 | [3] 0 | [4] 0.022 | filanesib 0.213 | zotarolimus -0.047 | idasanutlin 0.095 | alisertib -0.061 | [5] 0.174 | gefitinib -0.022 | [6] -0.06 | lapatinib 0 | pictilisib 0.018
active: defactinib 0.554

LARP7 isoform 3 (UniProt Q4G0J3)
active: alvocidib -0.234 | defactinib -0.328 | [4] -0.258
inactive: saracatinib 0.015 | sotrastaurin -0.076 | Tubastatin A -0.002 | [1] -0.04 | rucaparib -0.164 | [2] 0.003 | encorafenib 0.034 | [3] -0.019 | filanesib 0.071 | zotarolimus 0.082 | idasanutlin -0.019 | alisertib -0.007 | [5] -0.165 | gefitinib 0.001 | [6] 0.042 | lapatinib 0.082 | pictilisib -0.041

LTN1 isoform 3 (UniProt O94822)
Chain of UniProt O94822 (O94822 whole entry, looked up): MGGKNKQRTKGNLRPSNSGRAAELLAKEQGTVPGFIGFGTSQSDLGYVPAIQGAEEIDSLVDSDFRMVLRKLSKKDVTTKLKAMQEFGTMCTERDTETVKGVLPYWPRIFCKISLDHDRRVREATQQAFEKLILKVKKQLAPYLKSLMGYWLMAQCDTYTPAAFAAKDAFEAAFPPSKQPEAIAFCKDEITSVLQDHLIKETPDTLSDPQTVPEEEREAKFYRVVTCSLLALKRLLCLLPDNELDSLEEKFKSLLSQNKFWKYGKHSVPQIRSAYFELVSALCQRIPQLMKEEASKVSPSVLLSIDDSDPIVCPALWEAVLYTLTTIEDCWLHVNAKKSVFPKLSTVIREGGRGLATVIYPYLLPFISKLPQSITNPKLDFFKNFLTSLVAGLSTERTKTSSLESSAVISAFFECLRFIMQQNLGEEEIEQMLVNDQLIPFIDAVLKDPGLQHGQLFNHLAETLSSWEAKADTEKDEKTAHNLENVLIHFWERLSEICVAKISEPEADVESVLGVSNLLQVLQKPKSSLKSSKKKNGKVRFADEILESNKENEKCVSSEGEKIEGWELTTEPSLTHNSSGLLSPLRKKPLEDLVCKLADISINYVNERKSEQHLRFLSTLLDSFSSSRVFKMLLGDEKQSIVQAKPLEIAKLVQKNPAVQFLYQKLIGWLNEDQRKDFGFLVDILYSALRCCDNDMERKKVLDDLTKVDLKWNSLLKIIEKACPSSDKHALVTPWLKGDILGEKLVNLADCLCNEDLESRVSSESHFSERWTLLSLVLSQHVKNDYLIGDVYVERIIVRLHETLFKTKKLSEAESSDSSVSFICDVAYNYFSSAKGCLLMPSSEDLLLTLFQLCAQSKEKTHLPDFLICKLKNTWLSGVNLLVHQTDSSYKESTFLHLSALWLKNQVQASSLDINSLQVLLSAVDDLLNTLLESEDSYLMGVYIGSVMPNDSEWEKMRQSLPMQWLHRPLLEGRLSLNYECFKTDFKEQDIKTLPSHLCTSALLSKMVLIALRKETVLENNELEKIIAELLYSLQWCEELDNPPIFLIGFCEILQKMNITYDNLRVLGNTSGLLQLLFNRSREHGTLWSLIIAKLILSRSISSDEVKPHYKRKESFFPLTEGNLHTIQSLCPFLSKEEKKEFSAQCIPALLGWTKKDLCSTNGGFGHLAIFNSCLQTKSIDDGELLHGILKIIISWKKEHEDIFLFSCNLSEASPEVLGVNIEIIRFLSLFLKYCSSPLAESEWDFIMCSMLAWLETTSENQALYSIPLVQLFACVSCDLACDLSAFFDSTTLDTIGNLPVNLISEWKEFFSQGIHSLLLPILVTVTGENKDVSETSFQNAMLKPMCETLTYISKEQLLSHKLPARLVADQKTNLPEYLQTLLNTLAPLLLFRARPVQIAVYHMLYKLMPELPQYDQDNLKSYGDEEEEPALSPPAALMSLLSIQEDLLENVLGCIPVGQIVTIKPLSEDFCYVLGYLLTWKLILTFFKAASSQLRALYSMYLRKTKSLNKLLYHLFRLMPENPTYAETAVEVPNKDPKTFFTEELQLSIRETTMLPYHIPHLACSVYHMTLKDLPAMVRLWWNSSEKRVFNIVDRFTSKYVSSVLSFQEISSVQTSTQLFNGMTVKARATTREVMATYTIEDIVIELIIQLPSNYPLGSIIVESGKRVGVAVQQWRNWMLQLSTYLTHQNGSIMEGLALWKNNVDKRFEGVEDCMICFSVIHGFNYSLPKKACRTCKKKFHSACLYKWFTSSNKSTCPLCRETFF
inactive: saracatinib -0.016 | sotrastaurin -0.114 | alvocidib -0.042 | Tubastatin A 0.196 | [1] 0.01 | defactinib -0.114 | rucaparib 0.158 | [2] -0.012 | encorafenib 0.047 | [3] -0.057 | [4] 0 | filanesib -0.009 | zotarolimus 0.039 | idasanutlin -0.136 | alisertib 0.01 | [5] 0.04 | gefitinib -0.04 | [6] -0.108 | lapatinib -0.029 | pictilisib -0.157

KHDC4 (UniProt Q7Z7F0)
inactive: saracatinib -0.139 | sotrastaurin 0.027 | alvocidib -0.15 | Tubastatin A 0.052 | [1] 0.019 | defactinib -0.058 | rucaparib -0.058 | [2] 0.023 | encorafenib 0.008 | [3] -0.023 | [4] 0.14 | filanesib -0.025 | zotarolimus 0.035 | idasanutlin -0.043 | alisertib -0.003 | [5] 0.025 | gefitinib 0.015 | [6] -0.026 | lapatinib -0.025 | pictilisib -0.028

IPO7 (UniProt O95373)
inactive: saracatinib -0.004 | sotrastaurin -0.089 | alvocidib -0.146 | Tubastatin A 0.023 | [1] 0.01 | defactinib -0.163 | rucaparib -0.083 | [2] -0.012 | encorafenib 0.052 | [3] -0.015 | [4] 0.053 | filanesib -0.094 | zotarolimus 0.014 | idasanutlin -0.103 | alisertib -0.087 | [5] -0.111 | gefitinib 0 | [6] -0.014 | lapatinib -0.008 | pictilisib -0.006

MCU (UniProt Q8NE86)
Chain of UniProt Q8NE86 (Q8NE86 whole entry, looked up): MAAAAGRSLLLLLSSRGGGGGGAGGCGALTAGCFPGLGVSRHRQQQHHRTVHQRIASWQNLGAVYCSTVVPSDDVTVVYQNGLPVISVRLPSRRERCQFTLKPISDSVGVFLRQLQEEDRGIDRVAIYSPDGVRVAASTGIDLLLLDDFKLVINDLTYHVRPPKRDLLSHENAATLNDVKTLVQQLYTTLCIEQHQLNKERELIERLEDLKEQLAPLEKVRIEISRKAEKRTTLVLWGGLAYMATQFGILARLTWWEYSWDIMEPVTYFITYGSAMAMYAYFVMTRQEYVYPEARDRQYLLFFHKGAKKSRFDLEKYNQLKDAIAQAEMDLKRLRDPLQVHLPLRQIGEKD
inactive: saracatinib 0.039 | sotrastaurin -0.028 | alvocidib -0.08 | Tubastatin A 0.036 | [1] 0.013 | defactinib -0.043 | rucaparib -0.032 | [2] -0.014 | encorafenib -0.017 | [3] -0.032 | [4] -0.056 | filanesib -0.152 | zotarolimus 0.164 | idasanutlin -0.091 | alisertib -0.053 | [5] -0.053 | gefitinib -0.049 | [6] 0.054 | lapatinib -0.099 | pictilisib 0.09

MAP3K7 (UniProt O43318)
Chain of UniProt O43318 (O43318 whole entry, looked up): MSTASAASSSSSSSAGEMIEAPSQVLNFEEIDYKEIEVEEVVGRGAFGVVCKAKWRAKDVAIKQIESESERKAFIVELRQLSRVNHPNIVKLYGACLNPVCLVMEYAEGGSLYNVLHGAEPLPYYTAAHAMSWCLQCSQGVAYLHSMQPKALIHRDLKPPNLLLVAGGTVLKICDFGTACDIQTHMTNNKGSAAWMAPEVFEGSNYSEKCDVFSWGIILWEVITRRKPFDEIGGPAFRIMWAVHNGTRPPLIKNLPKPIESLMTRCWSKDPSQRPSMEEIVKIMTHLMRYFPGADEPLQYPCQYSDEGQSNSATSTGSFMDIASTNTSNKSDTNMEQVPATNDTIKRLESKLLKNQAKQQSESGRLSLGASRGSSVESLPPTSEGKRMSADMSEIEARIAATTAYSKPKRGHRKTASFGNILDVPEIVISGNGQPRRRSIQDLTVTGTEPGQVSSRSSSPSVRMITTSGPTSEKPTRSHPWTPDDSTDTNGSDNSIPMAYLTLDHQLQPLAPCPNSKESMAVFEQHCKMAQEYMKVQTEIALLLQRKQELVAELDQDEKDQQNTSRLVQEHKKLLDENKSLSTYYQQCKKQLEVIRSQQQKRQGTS
inactive: saracatinib -0.07 | sotrastaurin -0.146 | alvocidib -0.072 | Tubastatin A 0.054 | [1] 0.023 | defactinib -0.023 | rucaparib 0.099 | [2] -0.035 | encorafenib 0.1 | [3] -0.011 | [4] 0.105 | filanesib 0.026 | zotarolimus -0.074 | idasanutlin -0.03 | alisertib 0.084 | [5] 0.065 | gefitinib 0.016 | [6] -0.054 | lapatinib -0.058 | pictilisib 0.088

MFSD5 isoform 2 (UniProt Q6N075)
Chain of UniProt Q6N075 (Q6N075 whole entry, looked up): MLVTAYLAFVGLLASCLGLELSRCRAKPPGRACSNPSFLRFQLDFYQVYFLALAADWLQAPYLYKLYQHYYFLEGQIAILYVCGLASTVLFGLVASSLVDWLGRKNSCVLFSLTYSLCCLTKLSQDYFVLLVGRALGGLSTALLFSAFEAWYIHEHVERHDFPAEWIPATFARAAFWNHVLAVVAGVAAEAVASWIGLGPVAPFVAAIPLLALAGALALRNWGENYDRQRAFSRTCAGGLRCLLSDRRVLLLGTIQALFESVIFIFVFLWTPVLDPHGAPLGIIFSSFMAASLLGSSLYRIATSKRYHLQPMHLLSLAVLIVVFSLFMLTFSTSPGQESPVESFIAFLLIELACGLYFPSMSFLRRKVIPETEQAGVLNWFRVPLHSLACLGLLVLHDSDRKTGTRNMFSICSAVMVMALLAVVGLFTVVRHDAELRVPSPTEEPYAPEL
inactive: saracatinib 0.058 | sotrastaurin 0.122 | alvocidib 0.029 | Tubastatin A -0.093 | [1] 0.069 | defactinib 0.039 | rucaparib 0.058 | [2] -0.065 | encorafenib -0.022 | [3] 0.012 | [4] 0.037 | filanesib 0.018 | zotarolimus -0.149 | idasanutlin -0.058 | alisertib 0.011 | [5] -0.026 | gefitinib 0.039 | [6] 0.12 | lapatinib 0.045 | pictilisib 0.062

MAPK9 (UniProt P45984)
Chain of UniProt P45984 (P45984 whole entry, looked up): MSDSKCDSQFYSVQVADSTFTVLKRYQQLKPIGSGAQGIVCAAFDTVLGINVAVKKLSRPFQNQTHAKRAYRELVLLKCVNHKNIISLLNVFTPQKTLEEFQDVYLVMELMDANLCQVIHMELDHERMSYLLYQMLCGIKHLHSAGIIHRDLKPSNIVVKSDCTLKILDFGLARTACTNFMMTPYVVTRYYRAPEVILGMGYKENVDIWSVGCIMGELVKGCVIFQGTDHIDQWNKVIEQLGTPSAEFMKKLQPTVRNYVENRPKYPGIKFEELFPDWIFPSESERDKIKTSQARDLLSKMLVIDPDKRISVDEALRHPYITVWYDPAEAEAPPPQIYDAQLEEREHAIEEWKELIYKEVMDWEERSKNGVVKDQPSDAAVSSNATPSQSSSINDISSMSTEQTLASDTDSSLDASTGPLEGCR
inactive: saracatinib -0.118 | sotrastaurin 0.046 | alvocidib 0.002 | Tubastatin A -0.013 | defactinib 0.003 | rucaparib -0.02 | [2] 0 | encorafenib 0.018 | [3] 0.029 | [4] -0.004 | filanesib -0.01 | zotarolimus -0.022 | idasanutlin -0.062 | alisertib -0.072 | [5] 0.043 | gefitinib 0.009 | [6] 0.001 | lapatinib -0.039 | pictilisib 0.075
active: [1] 0.328
